40 sequences from the supplement of paper PMC10681739 can be followed below.

The target in this test is T1, ETS1 (UniProt P14921).
T1 sequence: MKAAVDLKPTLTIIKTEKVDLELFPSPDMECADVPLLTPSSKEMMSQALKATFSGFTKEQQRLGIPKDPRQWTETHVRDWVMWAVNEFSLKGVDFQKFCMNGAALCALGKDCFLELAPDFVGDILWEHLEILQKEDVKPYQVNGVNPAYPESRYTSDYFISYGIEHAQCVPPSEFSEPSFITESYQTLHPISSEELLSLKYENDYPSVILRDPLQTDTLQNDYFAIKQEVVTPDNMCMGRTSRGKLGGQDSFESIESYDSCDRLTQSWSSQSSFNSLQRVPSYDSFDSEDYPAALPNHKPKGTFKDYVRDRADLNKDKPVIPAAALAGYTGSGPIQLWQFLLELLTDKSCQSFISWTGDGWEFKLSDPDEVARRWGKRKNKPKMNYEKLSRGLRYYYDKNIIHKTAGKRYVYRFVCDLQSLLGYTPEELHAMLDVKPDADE
Description: ETS1 binding intensity (PBM fluorescence), ETS1 alone (arbitrary fluorescence units); higher = stronger binding. As to conditions: ETS1 concentration 1 nM; RUNX1 concentration 0 nM. The procedure: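 Cooperative genomic-context PBM: 36-bp genomic probes with neighbouring ETS1 and RUNX1 sites, double-stranded on Agilent 4x180k arrays. Full-length recombinant human ETS1 (1 nM) was incubated alone or with RUNX1 (25 nM) and detected with anti-ETS1 antibody plus Alexa488 secondary. Value is the median fluorescence intensity over 4 replicate spots; the ETS1+RUNX1 data were normalised to the ETS1-only data using probes without RUNX1 sites. The 36-bp variable region sits on the array probe with constant linker/primer flanks that are not printed.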
For TATTCTTCCTGTACTTAAGCTTGCTGGTGTGGTTTC, the ETS1 binding intensity is 397. Consider CCTGTTGATAAAACAGGATGTGGTAAAGAAGCTGGC, for which the ETS1 binding intensity was found to be 9030. The figure for TCCAGCCGGACGCGATGCCTGGAGGCTGCGGGCGCC is 328. The sequence GCACCACCGGAAGTAGGGCTCAACCACCGCTCATTT yielded an ETS1 binding intensity of 10300.

Consider TCCTCCGTTTCCGTAGTTCCGAGTTGCGGTTTCTCC, for which the ETS1 binding intensity amounted to 487.

The sequence CGCCCACCACTTCCTGCTGGCGGTCGGCAAGCGTTG registered an ETS1 binding intensity of 1430. Next, AGCCACGGACTTCCGCCTACAGGTCGCCGCAGGTCC: 701. The figure for GTAAACTAGCTCTTCCGGTCTGTGGCCCTCACAGGA is 2840. As to GAAGCGCTGGGCGGAAGTGGCTGTGGCTTTGCCCTT, the ETS1 binding intensity is 9200. The figure for GGATGACATCCGGCACCAACTTAACCACTAATCTCA is 615. As for GAGCTAGCCACTTCCTCCCCCACAACTACACCCAGG, the ETS1 binding intensity stood at 814. Next, AAATGTGGCCGGATGCTCTGTGGGCGGGCGGCAGCT: 2890. Next, ACAACTTCCTGTGGGATTTTTGGTGTCTGCGGCTCA: 818.

Take GACGGCCCCAGCGGAAGTGGTTGCCTTGGTTTGCGC: the ETS1 binding intensity was 9920.

AAACATCATAGGAAGTGGATTTTGTGGTGAGAGACA: the ETS1 binding intensity worked out at 1160. Next, GCCCCGGAAGTGGCCCGGCTGTTGGCCGCAGCGGGA: 2810. Turning to GAAGGAAGTGGAGACAGTAAGGGGAAACCACAAACC, the ETS1 binding intensity is 1060.

GCAGTGCAGGAAGTGCTTTGTGTGGTACAATCCCAA: the ETS1 binding intensity amounted to 1920. Next, GAAACCTCACTCTGAGGATGTGGGTTCTGCCTTCTT: 522. The figure for AACCTAGAAAAGGAAGCTGCGGTTTTTCAGGGTATG is 697; for TGCGACGGAAGCAGGAACTTGCTAACCACAAAACCC it is 1350; for CCCATTTCCTGCTCTCCAGAGTTAACCACTGAAGTC it is 815. The figure for CGAAGAGGAAGCCCCTGTATCACCCCACAAGAAGCC is 544; for ACCCCGGAAGTGTGGGCGCGGCTGCGGTTTAACCCG it is 2640; for TCAGAACCAGGAAACTGAAGGCGGTTACTCCACATA it is 526. As to ACCAACCGGAAGTGATCGTGTTGTGGCCGAAGGAGG, the ETS1 binding intensity was found to be 16100. Sequence GAGTTCTAGACTACAGGATGTGGTTAGAAGAAAAGA registered an ETS1 binding intensity of 4670. Next, CTAAGTGCTCTTCCTGCCAACCTGTGGGCGCCTGGC: 559; AGCCCTCTGCAACTTCCCGGCCCCACAGCCCCACCC: 678; GAGGGCCTGGGAGGAAGTGGGTTTTGCATACAGTCC: 1870.

Sequence CAGCTCTCTCGCTTCCTGTGGTGTAAACATGAAGCA yielded an ETS1 binding intensity of 1570.

For CTTGCTTGAGTCACAGGAAACCACTCAGAGGCTAAC, the ETS1 binding intensity was found to be 2600. Take GGGGCAGCTTCCGGCAGGAGAGCCCGCATTCCCGGC: the ETS1 binding intensity came to 903. For CTCTGAAGGAAGTGATGTTAGACGGCTGTGGGTGGT, the ETS1 binding intensity was 545. Next, CGGTCAGGTCGCAGGAAACCACAGCGGCAGCGCGGC: 732; CCCCACCCAGACAGGAAACTGTGGCTTCTATCAGAT: 3020. Next, GGTCTGGAGGATGTTTGCAGCTGCTGTGGGTGGTGG: 586; TTTCCAGAGGATGTAGCTTCTGCGGGAGAGCTTCAA: 546. As for CAGGGAAGTTCGAACTGGGCGGGGCCCACCGCAGTT, the ETS1 binding intensity amounted to 336. In the case of TCGGAACGGAAGGGAGGCACGAAACCGCGAGTGGAG, the ETS1 binding intensity was found to be 607.
